Whole data set: some 33,000 sequences, median “E-score (-0.5 to 0.5)” near -0.021, cut for the highest 2% near 0.32. Many of the other results were omitted from the sample, so the highest values are more common in it than they were.
target: T1, Zap1 (UniProt P47043); experiment: PBM E-score (8-mer binding enrichment) (E-score (-0.5 to 0.5)); higher = stronger / more preferred TF binding; conditions: protein concentration: 200 nM; construct: GST-full length
T1 sequence: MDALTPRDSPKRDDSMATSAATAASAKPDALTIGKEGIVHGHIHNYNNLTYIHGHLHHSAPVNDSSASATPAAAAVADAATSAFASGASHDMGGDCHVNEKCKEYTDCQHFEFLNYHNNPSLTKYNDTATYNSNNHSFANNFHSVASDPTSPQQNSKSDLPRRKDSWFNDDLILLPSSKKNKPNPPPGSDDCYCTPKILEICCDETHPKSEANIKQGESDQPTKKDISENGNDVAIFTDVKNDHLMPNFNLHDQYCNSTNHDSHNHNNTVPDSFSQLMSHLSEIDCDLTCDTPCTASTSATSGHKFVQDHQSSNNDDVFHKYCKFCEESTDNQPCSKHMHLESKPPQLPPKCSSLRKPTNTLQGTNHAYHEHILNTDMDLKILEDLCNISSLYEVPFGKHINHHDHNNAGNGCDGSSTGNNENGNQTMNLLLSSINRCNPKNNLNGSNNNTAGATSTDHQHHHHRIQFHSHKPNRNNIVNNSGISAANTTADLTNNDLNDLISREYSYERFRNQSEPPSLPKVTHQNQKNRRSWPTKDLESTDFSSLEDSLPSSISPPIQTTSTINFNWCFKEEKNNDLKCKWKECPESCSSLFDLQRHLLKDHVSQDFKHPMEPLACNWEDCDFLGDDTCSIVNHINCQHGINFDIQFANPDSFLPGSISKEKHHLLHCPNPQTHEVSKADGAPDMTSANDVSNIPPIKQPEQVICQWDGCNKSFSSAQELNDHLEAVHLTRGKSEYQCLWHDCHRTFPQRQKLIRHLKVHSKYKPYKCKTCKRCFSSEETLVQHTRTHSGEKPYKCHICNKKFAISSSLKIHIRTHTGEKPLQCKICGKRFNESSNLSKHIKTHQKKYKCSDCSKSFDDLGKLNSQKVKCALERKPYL
Protocol: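 Universal 'all 10-mer' protein binding microarrays (Agilent AMADID 015681) probed with GST-tagged S. cerevisiae TFs (full-length or DBD) made by in vitro transcription/translation (PURExpress), about 100-200 nM. Bound TF was detected with fluorescent anti-GST. Each ungapped 8-mer (which stands for itself and its reverse complement) is scored by the PBM enrichment score (E-score), a modified Wilcoxon-Mann-Whitney statistic from -0.5 to +0.5, computed with the Universal PBM Analysis Suite. Scale: above 0.35 generally sequence-specific binding.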

Sequence	PBM E-score
ACAGGTCG	0.0832
TCGACTCA	-0.0722
AATGACCT	0.393
CGCGGTTC	0.181
CGGGGTAA	0.299
ATTGTGAC	0.159
AACCGCAG	0.126
GTGCCCTA	-0.314
CTCCCTGC	-0.212
ACCTAGGT	0.26
ACCACAAG	0.259
GAGGTTCC	0.223
ACCCCGAA	0.384
AGTGGGAA	0.022
AACAACAA	0.181
CTCCATGC	-0.229
ATGCGTTC	-0.0993
ATCTGGAA	-0.00838
CTGCGCAC	-0.0749
AGAGAGAC	-0.00859
ACGGTTAT	0.414
CAGTACAG	0.091
ACCCCTAT	0.324
AACCCTAG	0.408
CCTGCAAG	-0.043

Sequence	PBM E-score
ATAACCAA	0.437
CTCACGAG	0.0376
GAGGGTCC	0.134
GCCCTTAA	0.112
AACCCCAT	0.359
TCGGGTAA	0.24
GTCTTAGA	0.0182
TATTAGAA	0.159
CATCTCTC	-0.0882
GTGGTTAA	0.406
CTGGGTAC	0.305
AAGTACCT	0.213
AGATTGAA	-0.0374
ACCTCGCG	0.109
AACCTCCT	0.158
AACAACCT	0.273
CACGGTCA	0.262
CTCGTAAC	0.327
CATCGTTC	-0.015
GCTATGAA	-0.0097
ATAGCGAT	0.0306
AGGGTATG	0.395
ACCCTGGA	0.161
GATGGTGA	-0.0368
CAGGTTTC	0.198

Sequence	PBM E-score
AGCTTAAA	0.0882
AGCAAAAG	-0.146
TACAGCCA	-0.0777
AGAAGTCT	-0.257
GAGGTCAC	0.392
ACACAAGG	0.132
GCGACACC	0.0184
AACCCCGG	0.337
GTCCTCTA	-0.0992
TCACAGCA	0.124
AATGGTTG	0.254
AGCACTAC	-0.0779
CCGGTTAG	0.159
TACTTGCA	0.0221
GGTTACGA	0.465
AGGGTACC	0.461
CGTGGTTA	0.348
CGCTTTAG	-0.136
GGTACCAA	0.337
AACCCAAT	0.187
ACCGCAAG	0.153
TCATGCGA	-0.00209
ATACCCCA	0.383
GCATGGAA	-0.169
CTACCTAG	0.104

Sequence	PBM E-score
CACGGTTA	0.372
GGTCACGA	0.391
ATACCGCA	0.0517
ACCCTAGC	0.247
AGGGTTCA	0.146
AACTAACT	0.00107
TAACCATA	0.44
ATACCAAA	0.153
AACCGGGA	0.133
GACCTTAC	0.13
ACCCTAGA	0.359
AGCAACCC	0.239
AGGTCATC	0.373
CGGGTACC	0.432
CGTGACCA	0.35
ACGGGTAC	0.231
AGCGTAAC	0.199
AACTGCGC	-0.0727
ACCCCACC	0.419
GCCCACAC	-0.102
CAGGTTAA	0.325
GGTTGTGA	0.374
GGAGGTGA	0.13
AGGTGGTC	0.142
CACCCCTC	0.239

Sequence	PBM E-score
GTGAGTGA	-0.147
CTCCTAAA	-0.147
ACCGCGAA	0.359
CCAGGGGG	-0.095
CAAGGTTA	0.466
GTTACCAA	0.362
CCGGGGTC	0.348
AATCACAC	0.0533
TCAGTGGA	-0.041
CCCCTATA	-0.102
CACCTCGA	0.215
CCGTCCCA	-0.0821
ACCCTAGG	0.428
ATGGTACA	0.08
ACCCCCGG	-0.0785
AATCTTTG	0.114
ACCCCGAT	0.197
AGTTACCA	0.263
CGAGGTTA	0.455
GTATCCAA	0.0926
CCCCCGAA	-0.164
TATGGGGA	0.145
CTTGTGAC	0.0651
AGCAACCG	-0.0288
CAAAGGTA	0.267

Sequence	PBM E-score
ATTACCAA	0.18
GTGTTAAA	0.0467
CACTGCGC	-0.192
GCTCTCTA	-0.246
GTAAAAGA	0.0206
CTACCCGC	0.244
CGTTGGTC	-0.0765
ACTCTGCA	0.0815
GAGAGAGC	-0.261
AGGTTAAG	0.383
GCGAACCC	0.00303
GGCACAGA	-0.267
AAGTTCAC	-0.108
ACGTTAAC	0.0746
CCCTCTCA	-0.23
CAGCTCAA	-0.0501
CTTGGTTC	0.232
ACCTTGCG	0.284
GCGGTAAC	0.32
CTACTGTA	-0.0171
AGTCTTAG	-0.182
ATCTGTCC	-0.318
GCAACCAA	0.231
ACCATTTG	0.221
AGTAGCAG	-0.0921

Sequence	PBM E-score
ACCCCGGC	0.119
CTTGAGCC	-0.111
ATATAACA	0.176
GAGCAACC	0.0661
GAGGTCAA	0.21
GGTGTCAC	0.0261
ACTAGCCG	-0.177
TACAACCA	0.319
GTACACAA	0.12
TATGTGGA	-0.0214
GACCCCAA	0.172
AGTTGTTA	0.161
CTAACCTA	0.327
TCAGCTCA	-0.00847
AATCTCGC	-0.0495
CGGTTAAC	0.232
ACATTTGC	-0.00108
AAAACCCG	0.131
AACCCCAC	0.344
GCTTTAAC	0.186
GGTTACTA	0.447
CACCATTA	0.037
GCAACCAC	0.269
CGCAACCC	0.379
GATCGTAC	-0.069

Sequence	PBM E-score
ACAATAGG	-0.0709
ACTACCCG	0.261
ACGTCACT	-0.246
CACTGTAA	0.0817
GTTGCCGA	-0.0812
ACCTGCCG	-0.0789
GAATGACC	0.338
CATTGGAG	-0.0511
ACAACCGG	0.194
ATTTCTGG	0.0521
AAGCCTGT	-0.128
GATGACCA	0.129
CTATATAA	0.24
CCGTGACA	-0.136
CCACAAGA	0.0787
CGTTGTTA	0.102
GTTGAACA	-0.15
ACCCACCT	0.213
AGGTCAAC	0.118
GGCACGTA	-0.273
AAGTGCTA	-0.303
ATGACCTG	0.303
AGGGTATC	0.364
GACAAACC	0.124
CCAGGGTA	0.323

Sequence	PBM E-score
AGGGTGAT	0.427
AGGGTCCC	0.32
AGGGTCCA	0.214
AAGACCCG	0.0601
GCCTTTTA	0.0912
ACAACCGT	0.0867
GAGTACCC	0.342
AGCTTTAT	-0.0486
AGGGGCTG	-0.0614
GAAGGGGA	-0.0649
ACAACCAG	0.23
CGTTTGGA	0.0241
AGACTGGG	-0.141
GCCAGAAC	-0.226
ATGGGTCA	0.359
GGGGCCTA	-0.136
CGGGTTAA	0.356
ATGGTGCA	0.0684
AGCTCTCG	-0.212
AACCGGTC	0.14
GCCCTATA	-0.144
GACGGTTA	0.305
ATCCAACA	0.0629
CCACCTTA	0.342
AACCTTAG	0.324

Sequence	PBM E-score
GTGATTTA	0.193
AAGGTTGT	0.384
ACGTGACC	0.249
AGGGTAAC	0.405
CAAGTGAG	-0.196
CTCAACCC	0.201
ACCCTTCG	0.373
AGGCTAAC	-0.0255
CGCTCTCC	-0.119
ACTTCTCT	-0.0321
CCTCTAAG	0.139
GCCCTCCA	-0.0877
GAACCCGA	0.0725
CAAAGAGG	0.0514
AAGGGTGC	0.134
GCCACCTA	-0.103
ACACGCTA	-0.194
CGTACTTC	-0.125
AAACCTCA	0.232
AACAGTCT	-0.14
TAACCGTA	0.31
CAAGGGTA	0.398
GGACCTCC	-0.134
ATAGGTAG	0.172
ATATATAA	0.249

Sequence	PBM E-score
AGTAACCG	0.355
ATTATTTA	0.234
GCCCTCTA	-0.245
AGTGCCCC	-0.156
AGGACCAG	-0.0376
AATACCCT	0.379
AGGGGTCC	0.0654
AACGAATA	-0.00355
AGTTAAAC	0.0887
ATGGGTCC	0.263
TACCACAA	0.359
GGAACCAA	0.159
CCCTTAAC	0.0959
ACGGTACT	0.0886
GGGTCAGA	0.0808
AGGGTACG	0.296
AACGCATT	0.0284
CTGGTCAC	0.148
CGCAAACC	0.0968
CCACCCTC	0.358
CGGTAGTA	0.107
GAGGTTAC	0.473
ACTACCCA	0.291
CAATTGAC	-0.0961
ACGTTAAG	-0.0481

Sequence	PBM E-score
CCCCACCG	0.163
ATCCCTCA	-0.0235
GCTGAGAA	-0.156
AAGCATAA	0.0593
CATGGGAG	0.0124
ACCCTGTC	0.193
ACCTACTA	0.113
TCAGCGAA	-0.107
GTTAACTA	0.263
AGCCCTAC	-0.12
GTCCTTTA	0.132
GATGGTAA	0.171
AGTCTGAT	-0.0553
ACGGTTAA	0.258
ATATGATA	0.348
CGTGGTTC	0.185
ACCTTGAT	0.325
CGATCTGA	-0.0395
GGAACCTA	0.146
AAGGTCGA	0.176
AGTGATGA	-0.0675
CAACCTTA	0.286
ACGAGTTA	0.0684
CTGGGGTA	0.269
AGTGGCTC	-0.175

Sequence	PBM E-score
CTAGACTC	-0.231
AGCATTTG	-0.00877
GCGCCTTA	-0.066
CTGTAACC	0.463
ACCGCAAC	0.341
TGTGAACA	-0.0338
CTAGCAAC	-0.0149
GCTAATCC	-0.0663
CAGCCCAG	-0.177
TAGTTGCA	0.116
CCCCTGAA	0.127
CAGGGGTA	0.286
GAGTGTCA	0.035
CGGTCACA	0.163
GAAGGTCA	0.232
AACCCGGG	0.324
GACCCTAA	0.433
CCACCTGA	0.0282
GGGTCATA	0.432
CCGCGCGA	0.124
CCCTTTAA	0.286
AGGTCACA	0.359
GCTGCTTA	0.0693
CCGTGACC	0.376
ACGGTACC	0.399

Sequence	PBM E-score
ACCTCTAC	0.259
ATACCCTC	0.323
CAGTAACA	-0.0862
AGCGACCG	-0.13
ACAAAAAA	0.317
ATTAACAG	-0.102
AACCCTGT	0.419
TGTTACAA	0.098
TGGGGTAA	0.347
CGTTAACC	0.294
GGAGGGTA	0.346
CACGGCTG	-0.212
GCATTAGC	-0.151
CCATCAAA	0.0846
AAGTTACG	0.17
CACATAGC	-0.136
CCTGCTCG	-0.0742
CTCTCACC	0.0392
AGGGTGGC	0.293

— the supplement of paper PMC3334620
